Bioassay records as filed in PubChem.
Rows were chosen to be rich in hits. Some 6.5% of all compounds tested hit in one or more screens of this group.
HT1080NT lethal: kills 2HG-producing HT-1080-NT fibrosarcoma cells | Potency, µM (top dose mostly 46.1 µM), for inactives: at the highest dose activity, negative = less viability, usual class: cytotoxic | HT-1080-NT fibrosarcoma viability, CellTiter-Glo ATP luminescence, 48 h | 1.6% of 360,000 active;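 also: NT is the 2HG producing partner of a matched IDH1 knockdown line; potency is read from the fitted curve at half-maximal effect; 0% = DMSO-treated cells and -100% = media-only wells without cells; nearly all actives have a fitted effect of over 55% in size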
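HT-1080-NT fibrosarcoma cells (2HG-overproducing), 750 cells/well in RPMI with 5% FBS, dosed after 2 h and incubated 48 h at 37C. CellTiter-Glo luminescence normalized to DMSO and no-cell wells; concentration-response curves fitted and classed.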
IL1B secr inh: inflammasome signaling inhibition, IL-1 beta readout; 4.7% of 360,000 active; THP-1 LPS/ATP IL-1B secretion, AlphaLISA, 16 h; active compounds read low; activity change, % at 57.5 µM; AID 743279; in the data active = activity change below about -50%; inconclusive = mostly about -30% to -49%; also: % is scaled to controls: 0 for no effect and ±100 for the full control effect
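THP-1 cells pretreated 1 hr with compounds (up to 57.5 uM final), then stimulated with LPS (250 ng/mL final) plus ATP (1.25 mM final); secreted IL-1B measured by AlphaLISA after 16 hr, decreased signal indicating inhibition.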
HT1080 IDH1KD tx: kills HT-1080 cells with IDH1 knockdown; HT-1080 IDH1 knockdown viability, ATP luminescence, 48 h; Potency, µM (doses to about 46.1 µM), for inactives: top-dose activity, negative = toxicity, most hits filed as cytotoxic; 2% of 360,000 active;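 also: potency is read from the fitted curve at half-maximal effect; 0% = DMSO wells and -100% = cell-free medium wells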
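Using the IDH1-knockdown HT-1080 line run in the same batch and compound series as the NT line, viability after 48 h at 37 °C was determined by CellTiter-Glo luminescence and expressed as % activity.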
TGFb inhibitor: TGF-b pathway inhibition | 1.2% of 410,000 active | HepG2 CAGA-GFP TGF-b/SMAD3 reporter, GFP fluorescence, 18 h; TGF-beta stimulated, 500 pg/mL final | Potency, µM (titrated, usually from 46.1 µM), for the others: at the highest dose activity, negative = inhibition, most hits filed as inhibitors; also: potency is read from the fitted curve at half-maximal effect; % is scaled to controls: 0 for no effect and ±100 for the full control effect; nearly all actives have a fitted effect of over 65% in size
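Using HEPG2 CAGA-GFP reporter cells at 1000 cells/well, we pinned test compounds, stimulated with recombinant TGF-beta (500 pg/mL final) and measured total well GFP after 18 h.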
HepG2 viability: counter-screen for TGF-b inhibitors: cytotoxicity in HepG2 cells. HepG2 CAGA-GFP viability, ATP luminescence, 18 h. Potency, µM (titrated, usually from 46.1 µM), inactives show at the highest dose activity change, negative = cytotoxicity, most hits filed as cytotoxic. 0.76% of 410,000 active. AID 588856; also: potency is read from the fitted curve at half-maximal effect
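HepG2 CAGA-GFP cells (1000/well, DMEM with 1% FBS) received compound, then TGF-beta at 500 pg/mL final, and were incubated 18 hours at 37 degrees C. Viability was read by CellTiter-Glo luminescence. Media-only wells were set as complete cell-killing and DMSO as no toxicity.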
Giardia killer: Giardia lamblia killing. 0.15% of 340,000 active. activity change, % at 7.66 µM, hits read low. Giardia lamblia trophozoite viability; in the data active = activity change below about -80%; inconclusive = between about -30% and that limit;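 also: parasites exposed to compound for two days anaerobically before the ATP read; % is scaled to controls: 0 for no effect and ±100 for the full control effect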
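Giardia lamblia trophozoites (100 cells/well) were incubated with compounds for 48 h at 37 deg C under anaerobic conditions. Viability was read as ATP content by one-step luminescence after 15-30 min at room temperature.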
Starred values were filed as active, the others as inactive; u = inconclusive; x = not tested or not shown. Unless noted, calls follow the shape of the dose curve; as a rule, active = well fitted curve in the direction sought with a large enough effect; inconclusive = small, poorly fitted or top-dose-only effect, or another doubt; inactive = no such curve, though single readings can be large; an effect the other way counts as inactive or inconclusive.

SMILES	HT1080NT lethal	IL1B secr inh	HT1080 IDH1KD tx	TGFb inhibitor	HepG2 viability	Giardia killer
O=C1/C(=C/Nc2ccc3c(c2)OCO3)CCc2ccccc21	u	-2	u	u	-68%	u
CCC(=O)Nc1nc(C)c(-c2csc(Nc3cccc(C(=O)O)c3)n2)s1	-2%	-1	-12%	0%	-26%	0
CCCOc1ccc2ccccc2c1/C=N/n1c(C)nnc1-n1nc(C)cc1C	u	12	4.1µM*	u	-38%	-18
CCOC1=C2[C@H]([C@H]3C(=O)N(c4ccccc4)C(=O)[C@H]3C1)[C@@H](C(C)C)N(S(=O)(=O)c1ccc(C)cc1)[C@H]2c1ccccc1	18%	0	20%	0%	3%	x
Cc1cc2nc(C3CCN(CC4COc5ccccc5O4)CC3)[nH]c2cc1C (stereo unspecified)	15µM*	u	u	u	-52%	-5
Cn1c(CCN2CCN(c3ccccn3)CC2)nc2cc(NS(=O)(=O)c3ccc(Cl)cc3)ccc21	u	-76*	u	u	5%	-12
O=C(Nc1cccc(C(F)(F)F)c1)c1sc(Cl)nc1C(F)(F)F	-2%	-103*	-5%	-15%	-36%	-1
CCOC(=O)[C@@H]1CCN(Cc2ccccc2)C[C@H]1c1ccccc1	-5%	-9	-16%	-4%	0%	5
COc1ccccc1CNC(=O)c1ccc(N2CCOCC2)c([N+](=O)[O-])c1	-8%	-55*	-5%	3%	-21%	-2
O=C1CC(=C(c2ccccc2)c2ccccc2)C(=O)N1CCCCN1CCN(c2ccccc2)CC1	18µM*	u	16µM*	u	-19%	6
CCN1C(=O)C(O)(C2COC(C)(C)CC2=O)c2cc(Br)ccc21 (stereo unspecified)	16µM*	-9	u	u	-40%	11
COc1ccc(OC)c(C=C2CCc3ccccc3C2=O)c1	u	-2	u	-23%	3%	x
Cc1cc(N2CCCc3ccccc32)n2ncnc2n1	8%	97	9%	6%	4%	9
Cc1ccc(S(=O)(=O)Nc2nc3ccccc3nc2NCc2ccco2)cc1	u	14	10µM*	-7%	-33%	-4
CC(C)(C)n1nnnc1C(c1ccncc1)N(Cc1ccccc1)Cc1ccco1 (stereo unspecified)	-3%	u	0%	0%	-8%	1
CN=CC1=C(O)c2ccccc2C1=O	1%	23	4%	18%	3%	1
Cc1cc(=O)oc2cc(Oc3ccc([N+](=O)[O-])cc3[N+](=O)[O-])ccc12	-2%	-104*	u	3%	-3%	u
CCOC(=O)Cn1nc(NC(=O)c2cc(OC)cc(OC)c2)cc1C	1%	-3	2%	8%	-14%	2
CN1CCN(CC(=O)N2N=C(c3cccs3)CC2c2ccco2)CC1 (stereo unspecified)	0%	13	-15%	8%	0%	2
Cc1ccc(CNc2ccc([N+](=O)[O-])cc2C(N)=O)cc1	17%	7	6%	20%	15%	-4
Cc1cccc(N=Nc2c(C)c(C#N)c(O)[nH]c2=O)c1	8%	48	-16%	0%	10%	-97*
Oc1ccc(NCc2ccccc2OCc2ccc(Cl)cc2)cc1	x	x	x	5.6µM*	13µM*	x
